Assay [1] in a line: ATG_GLI_CIS: Attagene CIS-FACTORIAL HepG2 Assay for human Zinc Finger Protein GLI1 (AID 2282945). The note with it: HepG2, Attagene cis-factorial reporter mRNA, GLI element; actives raise or lower the signal. The procedure, abridged: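 Transiently transfected HepG2 cells report endogenous transcription factor activity via cis-element-driven reporter units. After 24 h compound exposure, reporter mRNA was measured by RT-PCR with capillary electrophoresis; bidirectional fitting against DMSO baseline.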

Assay [2] has as its target Bile acid receptor (Homo sapiens) (UniProt Q96RI1). In words: ATG_IR1_CIS: Attagene CIS-FACTORIAL HepG2 Assay for human Nuclear Receptor Subfamily 1 Group H Member 4 (NR1H4), IR1 submotif (AID 2282946). The settings on record: IR1 reporter transcription, actives raise or lower the signal. The procedure, abridged: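 Fluorescence of capillary-separated, HpaI-digested RT-PCR reporter products gave IR1-element mRNA induction in HepG2 cells 24 h after dosing. Endogenous transcription factors drove the cis-regulated reporters; activity was fitted bidirectionally against DMSO.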

Assay [3] in a line: ATG_GRE_CIS: Attagene CIS-FACTORIAL HepG2 Assay for human Glucocorticoid Response Elements (GRE) (AID 2282947). The settings on record: HepG2 GRE cis-reporter, Attagene multiplex mRNA; actives raise or lower the signal. In short, it runs like this:
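Read-out: fluorescent reporter-transcript fragments separated by capillary electrophoresis after RT-PCR. Transiently transfected HepG2 cells carrying cis-element-driven reporter units were dosed for 24 h; gain or loss of signal fitted against DMSO control.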

Assay [4] can be described thus: ATG_ISRE_CIS: Attagene CIS-FACTORIAL HepG2 Assay for human Interferon Regulatory Factor 1 (IRF1) binding to an Interferon-Stimulated Response Element (ISRE) (AID 2282948). The note with it: HepG2 ISRE cis-reporter (Attagene), mRNA transcription readout; actives raise or lower the signal. The procedure, abridged:
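Read-out: fluorescent RT-PCR products resolved by capillary electrophoresis, reporting endogenous transcription factor activity via ISRE-driven reporter mRNA in transfected HepG2 cells dosed for 24 h; gain or loss fitted relative to DMSO.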

Assay [5] in a line: ATG_M_32_CIS: Attagene CIS-FACTORIAL HepG2 Assay for M32 Transcription Factor (Internal Marker) (AID 2282949).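 Also: background control marker of the multiplexed CIS panel rather than a real target.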 The settings on record: HepG2 Attagene cis-factorial M32 reporter, mRNA; actives raise or lower the signal. In short, it runs like this: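 Using DMSO as baseline, bidirectional curve fits were applied to reporter mRNA signals. These came from transiently transfected HepG2 cells exposed for 24 h, with RNA analysed by RT-PCR, FAM primer extension, HpaI digestion and CE.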

Assay [6] can be described thus: ATG_M_06_CIS: Attagene CIS-FACTORIAL HepG2 Assay for M06 Transcription Factor (Internal Marker) (AID 2282950). The note with it: HepG2 Attagene CIS-FACTORIAL M06 internal marker reporter; actives raise or lower the signal. The procedure, abridged:
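One of many multiplexed endpoints: HepG2 reporter mRNA after 24 h dosing, detected by RT-PCR and capillary electrophoresis fluorescence; gain or loss of signal analysed against DMSO.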

Assay [7] concerns the target Hypoxia-inducible factor 1-alpha (Homo sapiens) (UniProt Q16665). Description: ATG_HIF1a_CIS: Attagene CIS-FACTORIAL HepG2 Assay for human Hypoxia Inducible Factor 1 (HIF1A) (AID 2282951). The note with it: HepG2 Attagene cis-factorial HIF1a reporter transcription; actives raise or lower the signal. In short, it runs like this:
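Activity is fitted in both directions relative to DMSO. Reporter transcripts are read by RT-PCR, fluorescent primer extension and capillary electrophoresis after 24 h chemical treatment. The cells are HepG2 carrying transiently transfected cis-element-driven reporter units responding to endogenous factors.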

The target in assay [8] is Hepatocyte nuclear factor 6 (Homo sapiens) (UniProt Q9UBC0). Description: ATG_HNF6_CIS: Attagene CIS-FACTORIAL HepG2 Assay for human Hepatocyte Nuclear Factor 6 (HNF6) (AID 2282952). The note with it: HepG2 Attagene cis-factorial HNF6 reporter transcription; actives raise or lower the signal. The procedure, abridged:
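Using cis-element reporters in HepG2 liver cells, the assay tracks endogenous factor-driven transcription 24 h post-dosing. Signal comes from 6-FAM-labelled, HpaI-digested RT-PCR fragments, with gain or loss scored against DMSO.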

In assay [9] the target is Heat shock factor protein 1 (Homo sapiens) (UniProt Q00613). In words: ATG_HSE_CIS: Attagene CIS-FACTORIAL HepG2 Assay for human Heat Shock Transcription Factor 1 (HSE) (AID 2282953). The note with it: HepG2 HSE cis-reporter, Attagene RNA transcription; actives raise or lower the signal. In short, it runs like this:
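Using HepG2 with transfected cis-driven reporter constructs, compound effects on endogenous factor activity are scored as reporter mRNA change at 24 h. Detection: RT-PCR, HpaI digestion, capillary electrophoresis; bidirectional fitting to DMSO.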

Assay [10] is described as follows: ATG_MRE_CIS: Attagene CIS-FACTORIAL HepG2 Assay for human Metal Responsive Element (MRE) (AID 2282954). The settings on record: HepG2 MRE cis-reporter transcription, Attagene multiplex; actives raise or lower the signal. In short, it runs like this:
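RT-PCR/capillary electrophoresis readout of reporter mRNA, 24 h post-dosing, in HepG2 cells transfected with multiplexed cis-regulated reporter constructs. Gain or loss of signal fitted bidirectionally against DMSO baseline.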

Activity calls are given as the source filed them. The calls were made as follows: active = hit-call score of the fitted dose curve at least 0.9, where 1 is the maximum; inactive = score below 0.9.

The term AC50 denotes the concentration giving half of the maximal activity seen.

Sequence of Hypoxia-inducible factor 1-alpha (Homo sapiens) (Q16665 whole entry, looked up): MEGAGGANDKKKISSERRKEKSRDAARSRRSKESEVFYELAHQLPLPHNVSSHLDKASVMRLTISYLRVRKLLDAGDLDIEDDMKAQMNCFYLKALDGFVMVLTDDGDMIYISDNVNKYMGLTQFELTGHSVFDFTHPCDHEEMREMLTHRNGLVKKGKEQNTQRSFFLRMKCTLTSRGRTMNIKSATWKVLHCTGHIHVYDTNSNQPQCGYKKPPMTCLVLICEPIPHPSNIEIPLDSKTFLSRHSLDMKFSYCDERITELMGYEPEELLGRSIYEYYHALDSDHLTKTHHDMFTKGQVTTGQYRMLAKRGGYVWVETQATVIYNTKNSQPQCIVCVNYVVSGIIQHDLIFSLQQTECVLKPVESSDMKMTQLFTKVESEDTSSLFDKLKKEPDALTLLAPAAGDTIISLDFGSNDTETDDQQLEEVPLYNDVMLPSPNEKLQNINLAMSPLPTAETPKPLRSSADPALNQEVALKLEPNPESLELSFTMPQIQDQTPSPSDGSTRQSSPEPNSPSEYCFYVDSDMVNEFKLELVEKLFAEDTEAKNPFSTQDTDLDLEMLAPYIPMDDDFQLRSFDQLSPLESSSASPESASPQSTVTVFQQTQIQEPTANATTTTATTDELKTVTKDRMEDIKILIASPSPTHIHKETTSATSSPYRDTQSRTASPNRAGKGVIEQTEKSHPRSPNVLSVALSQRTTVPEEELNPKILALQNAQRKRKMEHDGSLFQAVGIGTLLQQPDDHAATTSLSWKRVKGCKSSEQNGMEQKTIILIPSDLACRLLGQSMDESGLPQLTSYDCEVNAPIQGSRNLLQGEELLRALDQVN
Sequence of Hepatocyte nuclear factor 6 (Homo sapiens) (Q9UBC0 whole entry, looked up, the tested form may be a part): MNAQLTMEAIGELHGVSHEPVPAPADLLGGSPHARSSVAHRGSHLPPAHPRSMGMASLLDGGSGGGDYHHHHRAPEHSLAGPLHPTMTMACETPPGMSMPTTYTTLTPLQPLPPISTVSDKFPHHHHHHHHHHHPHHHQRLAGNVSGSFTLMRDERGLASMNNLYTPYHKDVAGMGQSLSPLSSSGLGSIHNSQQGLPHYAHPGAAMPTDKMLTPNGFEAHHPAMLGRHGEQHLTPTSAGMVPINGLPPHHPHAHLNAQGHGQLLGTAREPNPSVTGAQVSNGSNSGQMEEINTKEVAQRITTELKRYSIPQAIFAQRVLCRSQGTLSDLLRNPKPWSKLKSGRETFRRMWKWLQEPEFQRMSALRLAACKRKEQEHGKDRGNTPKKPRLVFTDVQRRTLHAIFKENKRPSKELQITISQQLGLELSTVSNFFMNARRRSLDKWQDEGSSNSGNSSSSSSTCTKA
Sequence of Heat shock factor protein 1 (Homo sapiens) (Q00613 whole entry, looked up): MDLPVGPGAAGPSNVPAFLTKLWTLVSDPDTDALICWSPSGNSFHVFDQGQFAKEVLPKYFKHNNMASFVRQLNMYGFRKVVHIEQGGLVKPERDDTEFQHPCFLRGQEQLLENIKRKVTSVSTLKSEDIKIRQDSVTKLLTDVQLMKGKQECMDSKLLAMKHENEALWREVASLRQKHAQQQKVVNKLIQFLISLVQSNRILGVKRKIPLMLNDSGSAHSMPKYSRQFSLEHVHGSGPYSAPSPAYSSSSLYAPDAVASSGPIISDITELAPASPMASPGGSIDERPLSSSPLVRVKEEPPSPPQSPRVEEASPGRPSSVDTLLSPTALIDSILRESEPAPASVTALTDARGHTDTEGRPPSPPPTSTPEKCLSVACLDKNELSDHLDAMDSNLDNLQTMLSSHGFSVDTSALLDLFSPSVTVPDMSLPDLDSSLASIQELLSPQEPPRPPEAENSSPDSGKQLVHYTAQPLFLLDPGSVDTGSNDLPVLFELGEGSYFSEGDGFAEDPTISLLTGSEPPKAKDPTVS
Sequence of Bile acid receptor (Homo sapiens) (Q96RI1 whole entry, looked up): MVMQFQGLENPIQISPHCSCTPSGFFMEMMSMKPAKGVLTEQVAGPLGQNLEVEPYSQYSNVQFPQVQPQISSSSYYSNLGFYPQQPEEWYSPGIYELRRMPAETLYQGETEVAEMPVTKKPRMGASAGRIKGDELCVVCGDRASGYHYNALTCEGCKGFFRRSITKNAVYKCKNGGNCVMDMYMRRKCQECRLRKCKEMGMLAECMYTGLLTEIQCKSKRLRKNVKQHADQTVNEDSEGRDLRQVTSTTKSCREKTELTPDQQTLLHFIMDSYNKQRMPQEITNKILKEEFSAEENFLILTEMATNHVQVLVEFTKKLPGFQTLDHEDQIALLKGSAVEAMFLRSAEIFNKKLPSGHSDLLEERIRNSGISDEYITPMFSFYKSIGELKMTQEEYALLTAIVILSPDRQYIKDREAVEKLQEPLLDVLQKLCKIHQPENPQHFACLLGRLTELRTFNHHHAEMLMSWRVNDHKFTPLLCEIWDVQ

Turning to `CCOC(OCC)OCC`, the outcome in [1], in [2], in assay [3], in assay [4], in assay [5] and in [6] was inactive. The compound was classed as inactive in [7], in [8], in [9] and in assay [10].
Take `NC(O)(C(F)(F)F)C(F)(F)F`: the compound was classed as inactive in [1], in [2], in assay [3], in assay [4], in [5] and in [6]. The compound was classed as inactive in [7], in assay [8] and in [10].
`OCCCc1cccnc1`: the call in assay [1], in assay [2], in assay [3], in assay [4], in [5] and in assay [6] was inactive. Further, the compound was classed as inactive in [7], in [8], in assay [9] and in assay [10].
As for `O=C1C=CC(=O)N1c1ccc(Cc2ccc(N3C(=O)C=CC3=O)cc2)cc1`, the call in assay [1], in assay [2], in assay [3], in [4], in assay [5] and in [6] was inactive. Also, the compound was classed as inactive in [10]. Besides, the AC50 in [7] is 46.9 µM (active); in [8], 50.7 µM (active); in [9] it was 55.2 µM (active).
With `CC1=CC2C3C=CC(C3)C2C1C` (stereo unspecified), the compound was classed as inactive in [1], in assay [2], in [3], in assay [4], in [5] and in assay [6]. The result in [7] and in [8] was inactive. Also, the AC50 in assay [10] is 65.8 µM (active).
Turning to `N#CCCOCCC#N`, the result in [1], in [2], in assay [3], in [4], in assay [5] and in assay [6] was inactive. Further, the outcome in [7], in assay [8] and in assay [10] was inactive.
`CC(C)CCCC(C)CCO` (stereo unspecified): the compound was classed as inactive in assay [1], in [2], in [3], in [4], in [5] and in assay [6]. In addition, the outcome in assay [7], in [8] and in assay [10] was inactive.
As to `CC1CCCCC1`, the compound was classed as inactive in assay [1], in assay [2], in [3], in assay [4], in assay [5] and in assay [6]. Moreover, the compound was classed as inactive in assay [7], in assay [8], in [9] and in [10].
`CC(C)Nc1ccc(NC(C)C)c2c1C(=O)c1ccccc1C2=O`: the compound was classed as inactive in assay [1], in [2], in [3], in assay [4], in assay [5] and in assay [6]. Further, the outcome in [7], in [8], in assay [9] and in [10] was inactive.
In the case of `CC(=O)c1ccccc1N`, the compound was called inactive in assay [1], in assay [2], in assay [3], in assay [4], in assay [5] and in [6]. Further, the result in assay [7], in assay [8], in assay [9] and in assay [10] was inactive.
Take `CCCCCCCCCc1ccc(OCCO)cc1`: the AC50 in assay [1] is 21.4 µM (active); in assay [3], 19.2 µM (active); in [4] it was 18.7 µM (active); in assay [5] it was 21.7 µM (active); in assay [7], 13.3 µM (active); in [9], 16.8 µM (active). Besides, the AC50 in assay [10] is 13.3 µM (active). The compound was called inactive in [2], in [6] and in assay [8].
With `O=C(c1ccccc1)c1ccc(Cl)cc1`, the compound was called inactive in assay [1], in [2], in assay [3], in assay [4], in assay [5] and in assay [6]. Moreover, the outcome in [7] and in assay [8] was inactive. Further, the AC50 was 153 µM (active) in assay [9] and 57.5 µM (active) in assay [10].
For `FC(F)(F)C(F)(F)C(F)(F)C(F)(F)C(F)(F)C(F)(F)CC[Si](Cl)(Cl)Cl`, the compound was called inactive in assay [1], in assay [2], in assay [3], in [4], in assay [5] and in assay [6]. For the same compound, the compound was classed as inactive in assay [7], in assay [8] and in assay [10].
Turning to `COCCOCCC[Si](C)(O[Si](C)(C)C)O[Si](C)(C)C`, the call in assay [1], in assay [4], in assay [5], in [6], in assay [7] and in assay [8] was inactive. In addition, the outcome in [10] was inactive. Besides, the AC50 in [2] was 51 µM (active); in [3] it was 8.99 µM (active).
Consider `Cc1ccc2c(c1)OCC(=O)CO2`, for which the compound was classed as inactive in assay [1], in [2], in assay [3], in assay [4], in assay [5] and in assay [6]. For the same compound, the compound was called inactive in assay [7], in assay [8], in assay [9] and in assay [10].
With `NCC(F)(F)C(F)(F)C(F)(F)C(F)(F)C(F)(F)C(F)(F)C(F)(F)C(F)(F)F`, the outcome in [1], in [2], in [3], in assay [4], in [5] and in [6] was inactive. The compound was called inactive in [7], in assay [8], in [9] and in assay [10].
With `C=CC(=O)OCC(F)(F)C(F)(F)C(F)(F)C(F)(F)C(F)(F)C(F)(F)C(F)(F)C(F)F`, the call in assay [1], in assay [2], in assay [3], in [5], in assay [6] and in [7] was inactive. Also, in [8], the call was inactive. The AC50 in assay [4] was 150 µM (active); in assay [9], 218 µM (active); in assay [10], 231 µM (active).
With `OCC1CCCO1` (stereo unspecified), the result in assay [1], in assay [2], in assay [3], in assay [4], in assay [5] and in assay [6] was inactive. Besides, the compound was called inactive in assay [7], in assay [8] and in assay [10].
Take `NC(=O)C(F)(F)C(F)(F)C(F)(F)C(F)(F)C(N)=O`: the result in assay [1], in assay [2], in assay [3], in [4], in assay [5] and in [6] was inactive. In addition, the compound was classed as inactive in assay [7], in [8] and in assay [10].
For `FC(F)(F)C(F)(F)C(F)(F)CC1CO1` (stereo unspecified), the result in [1], in assay [2], in assay [3], in assay [4], in assay [5] and in assay [6] was inactive. The compound was called inactive in assay [7], in assay [8] and in [10].
Take `Brc1ccccn1`: the result in assay [1], in assay [2], in assay [3], in assay [4], in assay [5] and in [6] was inactive. For the same compound, the result in assay [7], in assay [8], in [9] and in assay [10] was inactive.
As to `O=S(=O)(O)CCC(F)(F)C(F)(F)C(F)(F)C(F)(F)F`, the compound was classed as inactive in [1], in [2], in assay [3], in assay [4], in [5] and in assay [6]. Also, the result in assay [7], in [8], in [9] and in [10] was inactive.
Regarding `CCCCCCCC/C=C\CCCCCCCC(=O)N(C)CC(=O)O`, the outcome in assay [1], in assay [2], in assay [3], in assay [4], in assay [5] and in [6] was inactive. Also, the compound was called inactive in assay [7], in [8], in assay [9] and in assay [10].
Take `Cc1cnccn1`: the call in assay [1], in assay [2], in [3], in assay [4], in assay [5] and in assay [6] was inactive. The outcome in assay [7], in [8], in assay [9] and in assay [10] was inactive.

The values are drawn from PubChem BioAssay (EPA / NIEHS).
